Assay outcomes as filed in PubChem.
D1 antagonist: blocks dopamine activation of the human D1 receptor | 3.2% of 360,000 active | HEK293 TREx D1 cells, calcium flux, dopamine EC80; hits give low values | P21728 | activity change, negative = inhibition, % at 10 µM; in the data active means activity change below about -30%; further: on the % scale 0 is the no-effect control and ±100 the full control effect
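Tetracycline-induced HEK293 T-REx cells with force-coupled D1 receptor were loaded with a no-wash calcium dye. Compound was added after a 10 s baseline and read kinetically for 180 s; EC80 dopamine was then added and calcium flux followed another 180 s.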
TRHR PAM: TRH receptor (human) allosteric enhancement. P34981. TRHR cells, fluo-8 calcium fluorescence, EC20 TRH enhancement. enhancement, % at 2 µM. 0.66% of 360,000 active; in the data active means enhancement above about 30%; further: 0% is about no effect
Target sequence (P34981 whole entry, looked up): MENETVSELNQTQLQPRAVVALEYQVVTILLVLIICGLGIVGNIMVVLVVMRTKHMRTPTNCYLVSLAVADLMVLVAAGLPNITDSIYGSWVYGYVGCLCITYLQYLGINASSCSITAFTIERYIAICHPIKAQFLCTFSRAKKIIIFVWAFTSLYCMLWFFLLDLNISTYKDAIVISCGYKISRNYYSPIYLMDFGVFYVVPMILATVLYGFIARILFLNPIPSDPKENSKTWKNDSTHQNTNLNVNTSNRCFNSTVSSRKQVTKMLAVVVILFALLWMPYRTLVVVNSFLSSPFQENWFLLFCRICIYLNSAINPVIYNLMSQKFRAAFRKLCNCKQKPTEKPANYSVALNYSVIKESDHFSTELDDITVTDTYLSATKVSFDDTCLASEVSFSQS
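TRHR-expressing cells loaded with fluo-8 calcium dye were read kinetically (ex 480/em 530) during compound addition, then stimulated with an EC20 of TRH (10 nM final). Enhancement of the Gq-mediated intracellular calcium response was scored.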
D1 potentiator: enhances dopamine response at the human D1 receptor. P21728. HEK293 TREx D1 cells, calcium flux, dopamine EC20 potentiation. AID 504651. potentiation, % at 10 µM. 0.036% of 360,000 active; in the data active means potentiation above about 30%; further: 0% is about no effect
TRHR agonist: agonists of human TRH receptor; P34981; activation, % at 2 µM; TRHR cells, calcium flux fluo-8, FDSS agonist mode; 0.18% of 360,000 active; AID 493084; further: 0% is about no effect
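In this calcium-flux screen, cells bearing human TRHR are dye-loaded with fluo-8, baselined for 10 cycles, then exposed to library compounds; positive kinetic calcium responses during the agonist phase mark hits, with TRH as control.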
D1 ag: human D1 receptor agonism; activation, % at 2 µM; HEK293 T-REx D1 cells, calcium flux, agonist mode; AID 504660; 1% of 360,000 active; further: 0% is about no effect
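Tetracycline-induced HEK293 TREx D1 cells, force-coupled to calcium signalling, were dye-loaded with a no-wash calcium kit. Compound was pin-added after a 10 s baseline. Fluorescence was read kinetically at 1 cycle/s for 180 s, with calcium rises flagged as agonism.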
Numbers without * were called inactive; . = no result shown; ! = not confirmed by another sample. This is a sample that favours compounds with a hit; in the whole collection about 4.6% have one here. Unless noted, no stated cut-off is given here; in the data, active means activation above about 30%; inactive means the rest.

SMILES	D1 antagonist	TRHR PAM	D1 potentiator	TRHR agonist	D1 ag
Cc1ccc(S(=O)(=O)N(C)Cc2nc(-c3ccc(Br)cc3)no2)cc1	-36*	-8	-8	2	16
O=C(Cc1ccccc1)N/N=C/c1cc2c(cc1Cl)OCO2	-40*	12	-11	0	16
O=C(Nc1cccs1)Nc1ccc(Br)cc1F	-32*	21	1	-1	17
CC(=O)NC1C(Oc2cccc(C)c2)OC2COC(c3ccco3)OC2C1O (stereo not given)	-39*	7	-1	0	1
COC(=O)C1=NN(C(=O)c2ccccc2)C(O)(c2ccc([N+](=O)[O-])cc2)C1 (stereo not given)	-2	-13	-7	24	86*
Nc1nc2ccccc2n1CCOc1ccccc1Cl	-36*	1	-6	1	20
O=C(Nc1ccc(C(=O)N2CCCCC2)cc1)c1nsc2ccccc12	-10	0	2	0	0
CCCCNc1c2c3c(cccc3n(C)c1=O)C(=O)c1ccccc1-2	-47*	-4	-7	94*	326*
CC1CCCCN1C(=O)CSc1nc(-c2ccccc2)cn1N (stereo not given)	13	-3	3	-1	3
CCOc1cc(C(Nc2cc(C)ccn2)c2ccc3cccnc3c2O)ccc1OC (stereo not given)	-6	41*	-4	-1	5
COc1ccc(-n2nnc3c(SCc4ccccc4)ncnc32)cc1	-6	-2	3	1	16
Oc1cccc(/C=N\Nc2nncc(-c3ccccc3)n2)c1	-37*	3	2	-1	2
NS(=O)(=O)c1ccc(CCNC(=O)c2cc(=O)[nH]c3ccccc23)cc1	1	6	-7	-1	2
CCCCCc1cc(=O)oc2c(C(CCN3CCCC(C)C3)c3cc(OC)c(OC)c(OC)c3)c(OC)cc(OC)c12 (stereo not given)	-47*	1	-10	0	22
CCOC(=O)COc1ccc(S(=O)(=O)Nc2ccc(C)cc2)cc1	-15	3	-13	3	45*
Cc1cc(-c2ccccc2)nc(SC(C(=O)O)c2ccccc2)n1 (stereo not given)	-13	7	-7	0	2
O=C(C1=C[C@H](c2csc3ccccc23)C[C@H](OCc2ccc(CO)cc2)O1)N1CCN(Cc2ccc3c(c2)OCO3)CC1	-34*	-6	4	1	0
COc1ccc(CNc2oc(/C=C/c3cccc(OC)c3)nc2C#N)cc1	9	1	7	-1	6
COc1ccc(OC)c2sc(N3CCN(C(=O)C(C)(C)C)CC3)nc12	.	-7	2	0	0
COc1ccc(NC(=O)NNC(=O)COc2ccc3ccccc3c2)cc1OC	-49*	-6	9	0	1
O=C1CC(NNC(=O)c2ccc(Br)cc2)C(=O)N1 (stereo not given)	-19	-5	-4	1	3
N#CCC(=O)Nc1ccc(C(=O)NCC(c2ccco2)N2CCCCC2)cc1 (stereo not given)	2	38*	1	1	4
COc1ccc(-n2nc3c(N4CCC(C(=O)NCc5ccccc5C)CC4)nnc(C)c3c2C)cc1	-2	-14	12	0	76*!
N#C/C(=C\c1ccc(Sc2nc3ccccc3[nH]2)o1)c1ccccc1	-34*	-7	-7	0	14
Cc1ccc(NC(=O)CCc2nc3cccnc3n2-c2ccccc2)cc1	-8	-3	-1	-2	0
SMILES	D1 antagonist	TRHR PAM	D1 potentiator	TRHR agonist	D1 ag
COc1cccc(NS(=O)(=O)c2c(C(=O)N3CCCCCC3)c(C)n(C)c2C)c1	44	33*	18	-1	2
CN1CCN(c2ccc(NC(=O)CSc3nnnn3-c3ccccc3F)cc2)CC1	-46*	-4	-14	0	4
O=C(CCN1CCCCC1)NNC(=S)NC(=O)c1ccc(Br)cc1	-36*	-1	-1	-1	3
COc1cc(NS(=O)(=O)c2ccc(NC(=O)c3ccccc3C(=O)O)cc2)nc(OC)n1	-6	-3	0	0	0
COc1ccc(OC)c(NC(=O)N2CCC(N3CCN(Cc4ccc(F)cc4)C(=O)C3=O)CC2)c1	-2	-3	-1	1	-2
O=C(Cc1cccs1)Nc1cccc(-c2nc3ccccc3o2)c1	-47*	-1	0	4	2
COc1ccc(N(Cc2ccccc2)S(=O)(=O)c2cccc(C(=O)NCC3CCCO3)c2)cc1 (stereo not given)	-37*	-6	-5	-1	14
Cc1ccc(O)c(C(=O)c2cnc3c(c2)COc2ccccc2-3)c1	14	-2	-2	-1	2
CCOC(=O)[C@H]1[C@H]2COc3ccc(Cl)cc3[C@@H]2N2C(=O)c3cc(F)ccc3NC(=O)[C@@]12C	7	1	4	0	31*
CC1CN(C(=O)CCC(=O)NCc2ccc(F)cc2)c2cc(Cl)ccc2O1 (stereo not given)	-24	18	0	-1	0
COc1ccc(S(=O)(=O)N2CCCCCC2)cc1N(C)S(=O)(=O)c1ccccc1	-42*	-10	-10	0	11
CCOC(=O)c1[nH]c(C)c(CCC(=O)NCc2ccc(OCC)cc2)c1C	-4	3	-1	-1	0
Cc1ccc(C)c(NC(=O)c2nnn(Cc3ccc(F)cc3Cl)c2N)c1	-32*	0	-3	9	79*
O=C(NCCO)c1nc2ccccc2s1	4	-6	0	0	0
N#C/C(=C\c1ccc(N2CCOCC2)o1)c1nc2ccccc2[nH]1	-20	3	-2	0	64*
Cc1ccc(C)c(N2CCN(C(=O)c3ccc4[nH]c(C)c(C)c4c3)CC2)c1	-33*	23	-4	0	0
Cc1ccccc1OCC(O)CN1CCC(C)CC1 (stereo not given)	-5	6	-10	0	3
CCc1c(-c2ccccc2)nc2nc(C)c(C)nn12	-27	37*	-2	0	0
CCOc1ccc(NC(=O)CCCn2c(C)c3cnn(-c4ccccc4)c(=O)c3c2C)cc1	0	5	0	-1	-2
COc1ccccc1OC(C)C(=O)Nc1cccc(-c2nc3ccccc3o2)c1 (stereo not given)	-8	6	-1	-1	32*
CSc1ccc(CNC(=O)c2cc3c(=O)n(Cc4ccco4)ccc3nc2C)cc1	6	2	-6	-1	13
CCc1nc(-c2cc(S(=O)(=O)N3CCN(c4ccc(F)cc4)CC3)ccc2OC)no1	12	15	1	-1	-2
COC(=O)c1ccc(Oc2c(C)oc3cc(OCc4cnn(-c5ccccc5)c4)ccc3c2=O)cc1	4	-2	2	2	4
COc1ccc(N(C(=O)COc2ccccc2OC)S(=O)(=O)c2ccc(Cl)cc2)cc1	-16	6	-2	0	0
